# From PubChem BioAssay (NCI)
# The panel holds about 83,000 compounds, 20% with a hit somewhere; the sample as a whole holds those more often.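 The test compound was applied at a single concentration to cells in 96-well plates for 48 hours, and percent growth was recorded.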 A number with no mark means an inactive call. The source made the active and inactive calls. The calls were made as follows: active = growth percent below 10; inactive = the rest.
# Assays:
# Experiment in all cases: NCI-60 one-dose screen, 48 h (100 = growth as untreated, 0 = no growth, -100 = all killed)
# Conditions in all cases: 10 µM unless noted
# [1] = system: SR leukemia
# [2] = system: RPMI-8226 leukemia
# [3] = system: OVCAR-8 ovarian
# [4] = system: OVCAR-5 ovarian
# [5] = system: SK-OV-3 ovarian
# [6] = system: NCI/ADR-RES ovarian
# [7] = system: OVCAR-4 ovarian
# [8] = system: IGROV1 ovarian
# [9] = system: OVCAR-3 ovarian
# [10] = system: HS 578T breast
SMILES,growth [1],growth [2],growth [3],growth [4],growth [5],growth [6],growth [7],growth [8],growth [9],growth [10]
CC(=O)c1c(O)c(C)c(O)c2c1OC1=CC(=O)C(C(C)=O)C(=O)C12C (stereo not given),58%,41.6%,92.7%,88.3%,98.8%,63.4%,,,,
NC(=S)Nc1ccc2c(c1)Cc1ccccc1-2,84.9%,62.1%,,101%,98.1%,88.2%,83.4%,88.3%,98.3%,88.2%
C/C=C/c1cc2c(c(=O)o1)C(=O)[C@@H](O)[C@H](C)O2,11.9%,-45.7% (active),,87.5%,109%,86%,-12.6% (active),-46.9% (active),47.5%,93.4%
C(=N\Nc1ccc2ccccc2n1)/c1ccccn1,6.86% (active),25.1%,,47.4%,26.1%,18.6%,22.2%,2.7% (active),44.7%,38.4%
O=C(O)c1cc2c(s1)C(=O)c1sccc1C2=O,-12.3% (active),74.3%,,78.3%,115%,15.1%,-6.65% (active),56.3%,-18.6% (active),-18.8% (active)
O=C1/C(=C/c2ccccn2)CCc2ccccc21,51.2%,14.6%,,108%,86.6%,106%,104%,114%,109%,98.1%
CC(=O)C1Cc2ccccc2C1=O (stereo not given),108%,117%,,101%,96.1%,104%,104%,116%,112%,103%
c1ccc(C2NCCNC2c2ccccc2)cc1 (stereo not given),98.1%,108%,,99.3%,113%,109%,116%,102%,113%,104%
CN=C(N)N/N=C(\C)c1ccc2c(c1)Cc1ccccc1-2,-62.4% (active),-20.7% (active),-66.9% (active),-69.1% (active),-74.8% (active),-29.7% (active),,20.5%,-88.1% (active),-19.1% (active)
CC(C)(C)CC(C)(C)c1ccc(OCCOCCSC(=N)N)cc1,-24.4% (active),-43.6% (active),,73.6%,55.9%,45.5%,33%,54.9%,25.3%,33.9%
CCCN(CCC)C(=O)c1ccc(C)cc1,95%,93.3%,,95.3%,94.9%,100%,110%,106%,109%,84.1%
COc1ccc2c(c1)c(CC(=O)O)c(C)n2C(=O)c1ccc(Cl)cc1,106%,83.8%,,105%,119%,98%,102%,99%,125%,97.8%
N#Cc1c2ccccc2nc2ccccc12,103%,99.3%,93.9%,,116%,100%,83.2%,,110%,103%
O=[N+]([O-])c1ccc(Oc2ccccc2Cl)c([N+](=O)[O-])c1,1.58% (active),78.4%,,116%,99.8%,72.7%,56.4%,104%,94.1%,77.7%
CN(C)c1ccc2cc3c(cc2c1)Oc1ccccc1N3.[Cl][Zn][Cl],12.5%,48.9%,70.2%,,106%,86.2%,64%,78.5%,17.6%,106%
CN(C)c1ccc(C(=C2C=CC(=[N+](C)C)C=C2)c2ccc(N(C)C)cc2)cc1,-14.3% (active),-51.8% (active),,-34.4% (active),-90.9% (active),-18.8% (active),-18.5% (active),-37.2% (active),-91.1% (active),1.62% (active)
